Experimental data: the supplement of paper PMC11732987, “Enantioselective OTUD7B fragment discovery through chemoproteomics screening and high-throughput optimisation” (Communications Chemistry, 2025)

How the values were obtained:
Experiment in all cases: log2 ratio of Biotin-Ahx-Ub-VS probe labelling (compound/DMSO); higher = less target engagement, active = hit call of the paper (q ≤ 0.05, log2 ratio ≤ -1)
Conditions in all cases: treatment time: 3 h
[1] = compound: CCC1N(CCc2sccc12)C(=O)CCl
In short: (§1)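 HEK293T lysate (495 µg per sample, in Tris/CHAPS/IGEPAL buffer with protease inhibitors) was exposed in triplicate to compound at 50 or 200 µM, or to DMSO, for 3 h, then to Biotin-Ahx-Ub-VS (0.5 µM final) for 1 h. The labelled DUBs were enriched on NeutrAvidin, digested with LysC and trypsin, and analysed by diaPASEF LC-MS/MS. Average base-two log ratios of compound over DMSO came from median-normalised label-free quantities by unpaired t-test. Only proteins with at least 2 unique peptides were used.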

[2] = compound: CN1c2ccccc2C(CS1(=O)=O)NC(=O)CCl
In short: as §1

[3] = compound: Cl.ClCC(=O)N1CCc2ncncc2C1
In short: as §1

[4] = compound: Cl.Cn1ncc2C(CCCc12)NC(=O)CCl
In short: as §1

[5] = compound: ClCC(=O)NC1CCOc2ccccc12
In short: as §1

[6] = compound: ClCC(=O)NC1CCCc2ccccc12
In short: (§2)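 Each value is an average ratio of compound to vehicle, calculated by unpaired t-test. Lysate from HEK293T cells (495 µg per sample) was incubated in triplicate with compound over a concentration range or vehicle for 3 h and then with Biotin-Ahx-Ub-VS (0.5 µM final) for 1 h. Probe-labelled deubiquitinases were captured on NeutrAvidin, digested and run by diaPASEF LC-MS/MS, with Spectronaut label-free quantities normalised to the global median. Ratios are log2, and only proteins with at least two unique peptides were used.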

[7] = compound: ClCC(=O)N[C@@H]1CCCc2ccccc12
In short: as §2

[8] = compound: ClCC(=O)N[C@H]1CCCc2ccccc12
In short: as §2

[9] = compound: CCC1N(CCc2cc(OC)c(Cl)cc12)C(=O)CCl
In short: as §1

[10] = compound: CCCC1N(CCc2cc(OC)c(OC)cc12)C(=O)CCl
In short: as §1

Measured: log2 ratio of Biotin-Ahx-Ub-VS probe labelling

ATXN3 (UniProt P54252)
Chain of UniProt P54252 (P54252 whole entry): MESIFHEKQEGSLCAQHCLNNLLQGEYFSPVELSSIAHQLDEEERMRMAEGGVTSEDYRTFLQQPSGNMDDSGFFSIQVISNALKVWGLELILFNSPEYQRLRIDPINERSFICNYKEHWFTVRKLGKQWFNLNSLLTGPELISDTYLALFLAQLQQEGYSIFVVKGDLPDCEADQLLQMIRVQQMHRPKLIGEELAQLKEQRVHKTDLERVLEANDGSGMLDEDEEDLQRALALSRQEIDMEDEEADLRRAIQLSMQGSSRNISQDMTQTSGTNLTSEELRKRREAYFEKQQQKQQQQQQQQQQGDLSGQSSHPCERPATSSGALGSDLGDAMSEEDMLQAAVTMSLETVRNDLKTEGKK
active: [3]; compound concentration: 200uM -1.37 | [9]; compound concentration: 200uM -1.54
inactive: [1]; compound concentration: 50uM -0.116 | [1]; compound concentration: 200uM -0.483 | [2]; compound concentration: 50uM -0.0445 | [2]; compound concentration: 200uM -0.365 | [3]; compound concentration: 50uM -0.35 | [4]; compound concentration: 50uM 0.199 | [4]; compound concentration: 200uM -0.212 | [5]; compound concentration: 50uM 0.00952 | [5]; compound concentration: 200uM -0.0594 | [6]; compound concentration: 0.78uM -0.108 | [6]; compound concentration: 1.56uM -0.213 | [6]; compound concentration: 3.13uM -0.478 | [6]; compound concentration: 6.25uM -0.165 | [6]; compound concentration: 12.5uM -0.236 | [6]; compound concentration: 25uM -0.301 | [6]; compound concentration: 50uM -0.18 | [6]; compound concentration: 100uM -0.156 | [6]; compound concentration: 200uM -0.285 | [7]; compound concentration: 0.78uM -0.286 | [7]; compound concentration: 1.56uM -0.107 | [7]; compound concentration: 3.13uM -0.24 | [7]; compound concentration: 6.25uM -0.0908 | [7]; compound concentration: 12.5uM -0.0507 | [7]; compound concentration: 25uM -0.218 | [7]; compound concentration: 50uM -0.0106 | [7]; compound concentration: 100uM -0.151 | [7]; compound concentration: 200uM -0.0598 | [8]; compound concentration: 0.78uM -0.183 | [8]; compound concentration: 1.56uM -0.0688 | [8]; compound concentration: 3.13uM -0.152 | [8]; compound concentration: 6.25uM -0.297 | [8]; compound concentration: 12.5uM -0.125 | [8]; compound concentration: 25uM -0.266 | [8]; compound concentration: 50uM -0.171 | [8]; compound concentration: 100uM -0.0739 | [8]; compound concentration: 200uM -0.312 | [9]; compound concentration: 50uM -0.248 | [10]; compound concentration: 50uM 0.126 | [10]; compound concentration: 200uM -0.435

USP34 (UniProt Q70CQ2)
Chain of UniProt Q70CQ2 (Q70CQ2 whole entry): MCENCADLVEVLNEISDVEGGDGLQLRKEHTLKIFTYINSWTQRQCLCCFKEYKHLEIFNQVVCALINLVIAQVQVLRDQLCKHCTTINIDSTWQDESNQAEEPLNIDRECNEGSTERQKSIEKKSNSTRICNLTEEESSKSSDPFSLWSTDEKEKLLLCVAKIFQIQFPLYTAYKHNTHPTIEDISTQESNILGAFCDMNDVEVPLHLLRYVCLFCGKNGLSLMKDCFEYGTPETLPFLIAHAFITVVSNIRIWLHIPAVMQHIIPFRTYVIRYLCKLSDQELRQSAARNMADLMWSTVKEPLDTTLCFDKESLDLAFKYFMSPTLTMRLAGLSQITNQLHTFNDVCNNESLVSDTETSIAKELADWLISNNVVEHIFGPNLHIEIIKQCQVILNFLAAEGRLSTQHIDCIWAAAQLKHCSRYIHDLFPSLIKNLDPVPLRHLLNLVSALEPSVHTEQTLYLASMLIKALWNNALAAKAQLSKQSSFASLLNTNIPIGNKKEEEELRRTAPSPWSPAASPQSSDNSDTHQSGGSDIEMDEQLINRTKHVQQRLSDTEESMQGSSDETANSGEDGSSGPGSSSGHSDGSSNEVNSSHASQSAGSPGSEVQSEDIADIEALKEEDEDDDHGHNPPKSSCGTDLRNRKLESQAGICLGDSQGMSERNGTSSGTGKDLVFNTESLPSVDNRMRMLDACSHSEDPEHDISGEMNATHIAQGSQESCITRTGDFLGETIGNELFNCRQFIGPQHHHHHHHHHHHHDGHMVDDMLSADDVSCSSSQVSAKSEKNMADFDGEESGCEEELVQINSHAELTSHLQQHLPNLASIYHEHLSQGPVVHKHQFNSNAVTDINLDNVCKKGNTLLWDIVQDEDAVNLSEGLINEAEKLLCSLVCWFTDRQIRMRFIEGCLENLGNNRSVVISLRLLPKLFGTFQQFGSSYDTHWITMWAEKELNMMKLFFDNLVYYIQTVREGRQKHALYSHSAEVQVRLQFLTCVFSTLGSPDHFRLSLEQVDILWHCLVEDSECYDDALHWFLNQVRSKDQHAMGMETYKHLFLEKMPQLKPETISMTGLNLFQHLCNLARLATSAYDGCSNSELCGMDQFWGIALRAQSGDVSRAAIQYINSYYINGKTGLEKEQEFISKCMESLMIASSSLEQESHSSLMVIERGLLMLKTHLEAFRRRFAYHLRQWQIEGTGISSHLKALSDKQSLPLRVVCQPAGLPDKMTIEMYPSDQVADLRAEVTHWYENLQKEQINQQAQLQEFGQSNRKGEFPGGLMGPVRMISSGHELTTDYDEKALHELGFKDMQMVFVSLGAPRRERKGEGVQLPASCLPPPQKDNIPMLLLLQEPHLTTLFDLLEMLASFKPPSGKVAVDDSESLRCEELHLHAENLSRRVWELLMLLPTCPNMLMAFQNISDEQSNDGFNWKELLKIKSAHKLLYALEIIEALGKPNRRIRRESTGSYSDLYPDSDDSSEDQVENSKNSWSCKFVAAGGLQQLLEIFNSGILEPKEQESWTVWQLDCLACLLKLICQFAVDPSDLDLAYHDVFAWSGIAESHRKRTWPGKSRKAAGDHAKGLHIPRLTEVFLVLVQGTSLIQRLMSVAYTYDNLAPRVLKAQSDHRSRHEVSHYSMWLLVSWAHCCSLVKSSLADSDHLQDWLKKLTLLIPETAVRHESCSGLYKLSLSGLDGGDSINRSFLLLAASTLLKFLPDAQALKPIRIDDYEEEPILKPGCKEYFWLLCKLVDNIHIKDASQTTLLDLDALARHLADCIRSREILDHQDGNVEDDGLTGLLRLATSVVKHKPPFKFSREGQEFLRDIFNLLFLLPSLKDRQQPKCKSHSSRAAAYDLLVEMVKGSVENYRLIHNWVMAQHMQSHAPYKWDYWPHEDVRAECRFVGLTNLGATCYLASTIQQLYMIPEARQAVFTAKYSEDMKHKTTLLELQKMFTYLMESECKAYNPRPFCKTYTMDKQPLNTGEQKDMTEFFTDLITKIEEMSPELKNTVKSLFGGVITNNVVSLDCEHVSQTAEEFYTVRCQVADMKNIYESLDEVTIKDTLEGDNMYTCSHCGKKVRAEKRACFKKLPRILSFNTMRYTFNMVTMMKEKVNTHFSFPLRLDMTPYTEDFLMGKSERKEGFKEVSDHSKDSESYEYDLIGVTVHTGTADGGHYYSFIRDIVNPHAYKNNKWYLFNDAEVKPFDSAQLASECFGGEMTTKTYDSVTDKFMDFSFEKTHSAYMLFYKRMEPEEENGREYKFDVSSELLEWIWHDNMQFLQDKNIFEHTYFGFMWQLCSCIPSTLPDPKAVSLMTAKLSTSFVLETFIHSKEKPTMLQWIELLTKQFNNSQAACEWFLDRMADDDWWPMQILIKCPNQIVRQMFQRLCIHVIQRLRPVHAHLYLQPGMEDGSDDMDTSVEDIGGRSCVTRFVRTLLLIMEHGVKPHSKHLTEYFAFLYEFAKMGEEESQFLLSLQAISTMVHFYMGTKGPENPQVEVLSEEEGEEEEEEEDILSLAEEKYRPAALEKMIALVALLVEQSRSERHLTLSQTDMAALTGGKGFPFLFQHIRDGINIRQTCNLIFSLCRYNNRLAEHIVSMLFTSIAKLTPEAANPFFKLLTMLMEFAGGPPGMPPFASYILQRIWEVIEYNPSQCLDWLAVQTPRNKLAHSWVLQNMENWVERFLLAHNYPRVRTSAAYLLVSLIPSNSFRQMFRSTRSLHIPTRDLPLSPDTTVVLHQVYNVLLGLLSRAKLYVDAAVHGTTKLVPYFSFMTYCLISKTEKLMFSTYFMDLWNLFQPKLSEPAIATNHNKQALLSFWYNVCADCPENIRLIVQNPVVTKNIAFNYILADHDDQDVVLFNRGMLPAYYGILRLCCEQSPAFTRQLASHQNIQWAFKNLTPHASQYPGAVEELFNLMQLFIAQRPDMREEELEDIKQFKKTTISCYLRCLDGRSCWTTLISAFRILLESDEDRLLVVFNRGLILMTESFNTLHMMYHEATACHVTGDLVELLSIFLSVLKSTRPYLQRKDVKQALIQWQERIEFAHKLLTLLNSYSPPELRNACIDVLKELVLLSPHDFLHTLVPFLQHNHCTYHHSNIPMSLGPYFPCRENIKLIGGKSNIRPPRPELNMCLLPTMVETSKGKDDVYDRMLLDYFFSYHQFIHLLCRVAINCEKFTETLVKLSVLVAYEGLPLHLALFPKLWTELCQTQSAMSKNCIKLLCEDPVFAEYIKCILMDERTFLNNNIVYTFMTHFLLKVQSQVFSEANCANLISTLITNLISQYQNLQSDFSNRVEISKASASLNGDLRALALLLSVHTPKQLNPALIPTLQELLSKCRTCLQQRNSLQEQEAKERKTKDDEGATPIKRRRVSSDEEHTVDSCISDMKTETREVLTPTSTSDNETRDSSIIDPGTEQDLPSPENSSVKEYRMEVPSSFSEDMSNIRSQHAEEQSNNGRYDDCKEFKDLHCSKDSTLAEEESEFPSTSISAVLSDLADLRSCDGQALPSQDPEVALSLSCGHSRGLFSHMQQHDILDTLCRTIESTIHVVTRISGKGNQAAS
active: [9]; compound concentration: 200uM -1.07
inactive: [1]; compound concentration: 50uM 0.0562 | [1]; compound concentration: 200uM 0.0678 | [2]; compound concentration: 50uM -0.259 | [2]; compound concentration: 200uM -0.515 | [3]; compound concentration: 50uM -0.659 | [3]; compound concentration: 200uM 0.31 | [4]; compound concentration: 50uM 0.745 | [4]; compound concentration: 200uM -0.98 | [5]; compound concentration: 50uM -0.212 | [5]; compound concentration: 200uM -0.0537 | [6]; compound concentration: 0.78uM 0.221 | [6]; compound concentration: 1.56uM 0.0458 | [6]; compound concentration: 3.13uM 0.0621 | [6]; compound concentration: 6.25uM -0.0557 | [6]; compound concentration: 12.5uM -0.314 | [6]; compound concentration: 25uM 0.126 | [6]; compound concentration: 50uM 0.134 | [6]; compound concentration: 100uM 0.11 | [6]; compound concentration: 200uM -0.619 | [7]; compound concentration: 0.78uM -0.0727 | [7]; compound concentration: 1.56uM -0.0851 | [7]; compound concentration: 3.13uM -0.276 | [7]; compound concentration: 6.25uM -0.184 | [7]; compound concentration: 12.5uM -0.209 | [7]; compound concentration: 25uM -0.23 | [7]; compound concentration: 50uM -0.396 | [7]; compound concentration: 100uM 0.0355 | [7]; compound concentration: 200uM 0.0474 | [8]; compound concentration: 0.78uM 0.0344 | [8]; compound concentration: 1.56uM -0.271 | [8]; compound concentration: 3.13uM -0.199 | [8]; compound concentration: 6.25uM 0.0878 | [8]; compound concentration: 12.5uM 0.322 | [8]; compound concentration: 25uM -0.00214 | [8]; compound concentration: 50uM 0.198 | [8]; compound concentration: 100uM 0.181 | [8]; compound concentration: 200uM -0.295 | [9]; compound concentration: 50uM 0.165 | [10]; compound concentration: 50uM 0.0993 | [10]; compound concentration: 200uM 0.244
